# PubChem BioAssay (NCI)
# “And” between values parts separate entries of the source, which are not always exact repeats. Equal entries are not always repeated. The panel holds about 79,000 compounds, 15% with a hit somewhere; the sample as a whole holds those more often. A structure can be active in one record and inactive in another. The source made the active and inactive calls. Rule as the data show it: active = growth inhibition above about 70%; inactive = the rest.
# Experiments:
# [1] = NCI Yeast Anticancer Drug Screen. Data for the rad50 strain (AID 155);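 also: 0% = growth of vehicle-only cultures of the same strain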; conditions: S. cerevisiae rad50 strain growth inhibition, stronger effect = higher value
# Procedure, shortened: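 Vehicle-treated cultures provide the reference for the growth inhibition reported for compound-exposed, repair-deficient yeast.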
# [2] = NCI Yeast Anticancer Drug Screen. Data for the sgs1 mgt1 strain (AID 161);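 also: 0% = growth of cultures given vehicle only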; conditions: S. cerevisiae sgs1 mgt1 strain, stronger effect = higher value
# Procedure, shortened: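 Inhibition of yeast growth, normalised to vehicle-treated controls, is reported for a strain bearing genetic alterations in DNA damage repair.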
# [3] = NCI Yeast Anticancer Drug Screen. Data for the cln2 rad14 strain (AID 165);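 also: 0% = growth equal to vehicle treated cultures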; conditions: S. cerevisiae cln2 rad14 strain, stronger effect = higher value
# Procedure, shortened: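 Growth of compound-exposed yeast (cln2 rad14 genotype) measured and expressed as inhibition relative to vehicle.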
# [4] = NCI Yeast Anticancer Drug Screen. Data for the bub3 strain (AID 167); conditions: S. cerevisiae bub3 mutant strain, stronger effect = higher value
# Procedure, shortened: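 Mutant yeast screening strain plus compound; vehicle-treated cultures serve as the 0% inhibition reference.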
# [5] = NCI Yeast Anticancer Drug Screen. Data for the mlh1 rad18 strain (AID 175); conditions: S. cerevisiae mlh1 rad18 strain growth inhibition, stronger effect = higher value
# Procedure, shortened: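 In this whole-cell yeast screen, a strain with altered DNA damage repair is challenged with compound, and its growth is measured against matched vehicle-treated controls.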
# [6] = NCI Yeast Anticancer Drug Screen. Data for the mec2-1 strain (AID 157); conditions: S. cerevisiae mec2-1 strain, stronger effect = higher value
# Procedure, shortened: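 Test agents were screened against the mec2-1 yeast strain, with defined DNA repair or cell cycle alteration. Growth was scored as inhibition against vehicle-only controls.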
# [7] = NCI Yeast Anticancer Drug Screen. Data for the wt2 strain (AID 169); conditions: S. cerevisiae wt2 strain growth inhibition, stronger effect = higher value
# Procedure, shortened: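 Genetically defined yeast strains from a DNA-repair/cell-cycle panel were used. Compound-exposed yeast growth was measured, and the inhibition was calculated relative to vehicle treatment.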
# [8] = at 5.0 µM (retest, dose inferred, filed as 0.5)
# [9] = at 50.0 µM (retest, dose inferred, filed as 5.0)
structure (smiles),measurement,setting,value
Cc1ccnc2c1c(=O)c1ccccc1n2C,growth inhibition,[1]; [8],0% (inactive)
same,growth inhibition,[1]; [9],86% (active)
same,growth inhibition,[1]; at 50.0 µM,79.1% (active)
same,growth inhibition,[2]; [8],-2% (inactive)
same,growth inhibition,[2]; [9],35% (inactive)
same,growth inhibition,[2]; at 50.0 µM,68.9% (inactive)
same,growth inhibition,[3]; [8],-6% (inactive)
same,growth inhibition,[3]; [9],-3% (inactive)
same,growth inhibition,[3]; at 50.0 µM,46.2% (inactive)
same,growth inhibition,[4]; [8],-1% (inactive)
same,growth inhibition,[4]; [9],12% (inactive)
same,growth inhibition,[4]; at 50.0 µM,71.6% (active)
same,growth inhibition,[5]; [8],3% (inactive)
same,growth inhibition,[5]; [9],55% (inactive)
same,growth inhibition,[5]; at 50.0 µM,74.3% (active)
NCCCC(=O)O,growth inhibition,[1]; at 50.0 µM,-5.85% (inactive) [middle of 4 runs]
same,growth inhibition,[3]; at 50.0 µM,6.95% (inactive) [middle of 4 runs]
same,growth inhibition,[4]; at 50.0 µM,-15.2% (inactive) [middle of 4 runs]
COC1OC(C(O)CO)C(O)C(O)C1O (stereo not given),growth inhibition,[6]; at 50.0 µM,13.7% (inactive) [middle of 4 runs]
same,growth inhibition,[2]; at 50.0 µM,12.2% (inactive) [middle of 4 runs]
same,growth inhibition,[5]; at 50.0 µM,25.1% (inactive) [middle of 4 runs]
Nc1ccccc1Oc1ccc(Cl)cc1Cl,growth inhibition,[6]; [8],37% (inactive)
same,growth inhibition,[6]; [9],61% (inactive)
same,growth inhibition,[6]; at 50.0 µM,92.7% (active)
same,growth inhibition,[2]; [8],-21% (inactive)
same,growth inhibition,[2]; [9],98% (active)
same,growth inhibition,[2]; at 50.0 µM,93% (active)
same,growth inhibition,[3]; [8],22% (inactive)
same,growth inhibition,[3]; [9],98% (active)
same,growth inhibition,[3]; at 50.0 µM,92.3% (active)
same,growth inhibition,[4]; [8],-18% (inactive)
same,growth inhibition,[4]; [9],95% (active)
same,growth inhibition,[4]; at 50.0 µM,92.3% (active)
same,growth inhibition,[7]; at 1.2 µM,-3% (inactive)
same,growth inhibition,[7]; at 3.7 µM,-16% (inactive)
same,growth inhibition,[7]; at 11.0 µM,-8% (inactive)
same,growth inhibition,[7]; at 33.0 µM,95% (active)
same,growth inhibition,[7]; at 100.0 µM,99% (active)
same,growth inhibition,[5]; [8],15% (inactive)
same,growth inhibition,[5]; [9],59% (inactive)
same,growth inhibition,[5]; at 50.0 µM,92% (active)
COc1cccc2c1C(=O)c1c(O)c3c(c(O)c1C2=O)C[C@@](O)(C(C)=O)C[C@@H]3OC1CC(N)C(O)C(C)O1 (stereo not given in full),growth inhibition,[1]; [8],32% (inactive)
same,growth inhibition,[1]; [9],91% (active)
same,growth inhibition,[6]; [8],-11% (inactive)
same,growth inhibition,[6]; [9],90% (active)
same,growth inhibition,[2]; [8],8% (inactive)
same,growth inhibition,[2]; [9],93% (active)
same,growth inhibition,[3]; [8],23% (inactive)
same,growth inhibition,[3]; [9],85% (active)
same,growth inhibition,[4]; [8],7% (inactive)
same,growth inhibition,[4]; [9],93% (active)
same,growth inhibition,[5]; [8],7% (inactive)
same,growth inhibition,[5]; [9],88% (active)
COC1OCC(O)C(O)C1O (stereo not given),growth inhibition,[1]; at 50.0 µM,-2.4% (inactive) [middle of 4 runs]
same,growth inhibition,[6]; at 50.0 µM,8.15% (inactive) [middle of 4 runs]
same,growth inhibition,[2]; at 50.0 µM,1.2% (inactive) [middle of 4 runs]
same,growth inhibition,[3]; at 50.0 µM,-8.1% (inactive) [middle of 4 runs]
same,growth inhibition,[4]; at 50.0 µM,-0.95% (inactive) [middle of 4 runs]
same,growth inhibition,[5]; at 50.0 µM,-7.4% (inactive) [middle of 4 runs]
CC(C)OC(=S)SSC(=S)OC(C)C,growth inhibition,[6]; [8],4% (inactive) and 0% (inactive)
same,growth inhibition,[6]; [9],100% (active) and 98% (active)
same,growth inhibition,[6]; at 50.0 µM,99.5% (active)
same,growth inhibition,[2]; [8],1% (inactive) and 9% (inactive)
same,growth inhibition,[2]; [9],99% (active) and 100% (active)
same,growth inhibition,[2]; at 50.0 µM,99.3% (active)
same,growth inhibition,[3]; [8],33% (inactive) and 9% (inactive)
same,growth inhibition,[3]; [9],94% (active) and 84% (active)
same,growth inhibition,[3]; at 50.0 µM,98.4% (active)
same,growth inhibition,[4]; [8],7% (inactive) and 2% (inactive)
same,growth inhibition,[4]; [9],99% (active) and 100% (active)
same,growth inhibition,[4]; at 50.0 µM,99% (active)
same,growth inhibition,[5]; [8],-1% (inactive) and 18% (inactive)
same,growth inhibition,[5]; [9],99% (active) and 94% (active)
same,growth inhibition,[5]; at 50.0 µM,98.3% (active)
COc1cccc2c1C(=O)c1c(O)c3c(c(O)c1C2=O)CC(O)(C(C)=O)CC3OC1CC(N)C(O)C(C)O1 (stereo not given),growth inhibition,[1]; [8],25% (inactive)
same,growth inhibition,[1]; [9],40% (inactive)
same,growth inhibition,[6]; [8],12% (inactive)
same,growth inhibition,[6]; [9],21% (inactive)
same,growth inhibition,[2]; [8],20% (inactive)
same,growth inhibition,[2]; [9],29% (inactive)
same,growth inhibition,[3]; [8],14% (inactive)
same,growth inhibition,[3]; [9],9% (inactive)
same,growth inhibition,[4]; [8],36% (inactive)
same,growth inhibition,[4]; [9],40% (inactive)
same,growth inhibition,[5]; [8],23% (inactive)
same,growth inhibition,[5]; [9],28% (inactive)
OCC(O)C(O)C(O)C(O)C(/C=N/Nc1ccccc1)=N/Nc1ccccc1 (stereo not given),growth inhibition,[1]; [8],-19% (inactive)
same,growth inhibition,[1]; [9],91% (active)
same,growth inhibition,[6]; [8],-5% (inactive)
same,growth inhibition,[6]; [9],61% (inactive)
same,growth inhibition,[2]; [8],-39% (inactive)
same,growth inhibition,[2]; [9],30% (inactive)
same,growth inhibition,[3]; [8],2% (inactive)
same,growth inhibition,[3]; [9],82% (active)
same,growth inhibition,[4]; [8],-3% (inactive)
same,growth inhibition,[4]; [9],54% (inactive)
same,growth inhibition,[5]; [8],8% (inactive)
same,growth inhibition,[5]; [9],86% (active)
COc1cc2c(cc1O)CC[n+]1cc3c(OC)c(OC)ccc3cc1-2,growth inhibition,[1]; at 50.0 µM,-56% (inactive) and 3.1% (inactive) and -3% (inactive)
same,growth inhibition,[6]; at 50.0 µM,-20% (inactive) and -15.3% (inactive) and 0.25% (inactive)
same,growth inhibition,[2]; at 50.0 µM,-20.8% (inactive) and 0.8% (inactive) and 20.3% (inactive)
same,growth inhibition,[3]; at 50.0 µM,9.65% (inactive) and 5.15% (inactive) and -13.2% (inactive)
same,growth inhibition,[4]; at 50.0 µM,-15.4% (inactive) and -3.15% (inactive) and 15.6% (inactive)
same,growth inhibition,[5]; at 50.0 µM,-11.1% (inactive) and -69.1% (inactive) and 0% (inactive)
O=C(O)C1CC(O)CN1 (stereo not given),growth inhibition,[1]; at 50.0 µM,26.6% (inactive) and 12.2% (inactive) and -2.5% (inactive)
same,growth inhibition,[6]; at 50.0 µM,-9.75% (inactive) and 11.6% (inactive) and -22.9% (inactive)
same,growth inhibition,[2]; at 50.0 µM,31.4% (inactive) and 15.3% (inactive) and 1.95% (inactive)
same,growth inhibition,[3]; at 50.0 µM,-4.7% (inactive) and 4.45% (inactive) and -18.1% (inactive)
same,growth inhibition,[4]; at 50.0 µM,23.1% (inactive) and 13.8% (inactive) and 2.75% (inactive)
same,growth inhibition,[5]; at 50.0 µM,30.6% (inactive) and 13.9% (inactive) and 1.9% (inactive)
O=C(OC1COC(OC(=O)c2ccccc2)C(OC(=O)c2ccccc2)C1OC(=O)c1ccccc1)c1ccccc1 (stereo not given),growth inhibition,[1]; at 50.0 µM,20.4% (inactive) [middle of 4 runs]
same,growth inhibition,[6]; at 50.0 µM,-7.1% (inactive) [middle of 4 runs]
same,growth inhibition,[2]; at 50.0 µM,9.5% (inactive) [middle of 4 runs]
same,growth inhibition,[3]; at 50.0 µM,-21.6% (inactive) [middle of 4 runs]
same,growth inhibition,[5]; at 50.0 µM,-4.1% (inactive) [middle of 4 runs]
CCOC(=O)/C(C#N)=C\c1ccc([N+](=O)[O-])o1,growth inhibition,[6]; [8],12% (inactive)
same,growth inhibition,[6]; [9],99% (active)
same,growth inhibition,[6]; at 50.0 µM,-12.1% (inactive) and 99.3% (active)
same,growth inhibition,[2]; [8],8% (inactive)
same,growth inhibition,[2]; [9],99% (active)
same,growth inhibition,[2]; at 50.0 µM,-20.9% (inactive) and 99.3% (active)
same,growth inhibition,[3]; [8],4% (inactive)
same,growth inhibition,[3]; [9],98% (active)
same,growth inhibition,[3]; at 50.0 µM,19.1% (inactive) and 99% (active)
same,growth inhibition,[4]; [8],12% (inactive)
same,growth inhibition,[4]; [9],99% (active)
same,growth inhibition,[4]; at 50.0 µM,-13.4% (inactive) and 99.2% (active)
same,growth inhibition,[5]; [8],16% (inactive)
same,growth inhibition,[5]; [9],99% (active)
same,growth inhibition,[5]; at 50.0 µM,-16.9% (inactive) and 99% (active)
